Source: PubChem BioAssay
KB-3-1 tox: KB-3-1 parental cell cytotoxicity; Potency, µM (titrated, usually from 46.1 µM), actives largely listed as cytotoxic; 400,000 compounds, 1.4% hits; KB-3-1 viability, CellTiter-Glo ATP luminescence, 72 h; also: potency is read from the fitted curve at half-maximal effect; % is scaled to controls: 0 for no effect and ±100 for the full control effect; nearly all actives have a fitted effect of over 60% in size
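KB-3-1 cells, DMEM (no phenol red) + 10% FBS; compound by pin transfer, 72 h, 37 °C. Readout: CellTiter-Glo luminescence after 10 min. Data normalized, curve-fitted.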
DRD3 antagonist: blocks the human D3 dopamine receptor. P35462. D3R cells, DiscoveRx beta-arrestin luminescence, antagonist mode; stronger effect = lower value. max response, negative = inhibition, %. 360,000 compounds, 2.5% hits. AID 652054; in the data active = max response below about -50%; inconclusive = no clear call, values can overlap the other calls; also: % is scaled to controls: 0 for no effect and ±100 for the full control effect
Target sequence (P35462 whole entry, looked up): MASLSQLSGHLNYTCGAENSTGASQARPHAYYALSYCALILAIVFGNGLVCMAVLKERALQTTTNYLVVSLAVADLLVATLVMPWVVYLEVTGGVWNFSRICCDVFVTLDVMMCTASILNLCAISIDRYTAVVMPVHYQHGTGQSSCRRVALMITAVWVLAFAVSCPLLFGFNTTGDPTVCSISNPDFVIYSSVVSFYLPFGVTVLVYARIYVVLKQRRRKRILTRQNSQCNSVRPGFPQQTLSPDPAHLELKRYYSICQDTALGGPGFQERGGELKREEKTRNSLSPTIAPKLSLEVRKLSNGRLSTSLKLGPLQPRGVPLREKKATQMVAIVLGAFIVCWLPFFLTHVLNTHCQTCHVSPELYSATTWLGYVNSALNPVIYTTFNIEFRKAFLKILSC
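Cells plated overnight at 1500 cells/well, then exposed to library compounds with dopamine controls for 90 minutes at 37 degrees C. DiscoveRx reagent added for 30–60 minutes at room temperature; luminescence read, quantitative HTS format.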
DRD3 agonist: activates the human D3 dopamine receptor; P35462; D3R DiscoveRx beta-arrestin cells, luminescence, 90 min; max activation, %; 410,000 compounds, 0.58% hits; AID 652048; in the data active = max activation above about 30%; also: 0% is about no effect
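Agonist-mode cell screen: cells plated at 1500/well and incubated overnight at 37 °C, then exposed to library compounds for 90 min at 37 °C. Detection reagent was added for 30–60 min at room temperature, and luminescence was read.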
KB-V1 cytotox: kills drug-selected multidrug resistant KB-V1 cells; KB-V1 MDR cells viability, CellTiter-Glo, 72 h; Potency, µM (titrated, usually from 46.1 µM), actives largely listed as cytotoxic; 400,000 compounds, 3.4% hits; AID 1347076; also: potency is read from the fitted curve at half-maximal effect; % is scaled to controls: 0 for no effect and ±100 for the full control effect; nearly all actives have a fitted effect of over 60% in size
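Following 72 h at 37 degrees C with compound, KB-V1 cell viability was read by CellTiter-Glo luminescence, medium being phenol-red-free DMEM plus 10% FBS; concentration-response parameters came from normalized, curve-fitted qHTS data.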
MCF10A rereplic: DNA re-replication induction in MCF 10a cells | MCF 10A DNA re-replication, Hoechst nuclear intensity, 48 h | Potency, µM (doses to about 46.1 µM), for the others: at the top dose activity, positive = re-replication, actives largely listed as activators | 350,000 compounds, 2.9% hits; also: potency is read from the fitted curve at half-maximal effect; % of control where 0% means no effect; nearly all actives have a fitted effect of over 50% in size
SW480 rereplic: induces DNA re-replication in SW480 colon adenocarcinoma cells. SW480 DNA re-replication, Hoechst DNA content imaging, 48 h. Potency, µM (highest dose often 46.1 µM), without a hit: at the top dose re-replication activation, most hits filed as activators. 340,000 compounds, 1.8% hits. AID 624297; also: potency is read from the fitted curve at half-maximal effect; % of control where 0% means no effect; nearly all actives have a fitted effect of over 55% in size
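Cells (250 per well) received 23 nL compound or DMSO by pin tool and were kept 48 hr at 37 C, 5% CO2. Nuclei were then stained with Hoechst for 40 min and scanned for DNA content.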
Starred values were filed as active, the others as inactive; i = inactive; ? = inconclusive; . = not tested or not shown; ! = not active in a repeat; [ ] = remark or other dose. A selection: hits, their analogues and other compounds. The true share with any hit is near 8.9%. Unless noted, calls follow the shape of the dose curve; as a rule, active = well fitted curve in the direction sought with a large enough effect; inconclusive = small, poorly fitted or top-dose-only effect, or another doubt; inactive = no such curve, though single readings can be large; an effect the other way counts as inactive or inconclusive.

SMILES	KB-3-1 tox	DRD3 antagonist	DRD3 agonist	KB-V1 cytotox	MCF10A rereplic	SW480 rereplic
COc1cc(/C=N\NC(=O)c2cccc(Cl)c2)ccc1Oc1ccc([N+](=O)[O-])cn1	i	5	4	?	?	21µM*
COc1ccc(NCc2nc3ccccc3n2CCOc2ccccc2)cc1	?	-12	-4	2.3µM*	?	2%
O=C(Nc1ccc(Oc2c(F)c(F)c(F)c(F)c2F)cc1)OC1CCN2Cc3ccccc3N=C12 (centres undefined)	8.2µM*	-16	-22	?	13µM*	13µM*
COc1ccc(-c2ccc([C@H]3[C@@H]4C=CCC[C@@]4(C)C(=O)N3Cc3ccccc3)c(F)c2)cc1	?	-4	13	7.3µM*	?	0%
S=C(Nc1ccccc1)N1CCC(Cc2ccccc2)CC1	12µM*	5	0	i	13%	-3%
Cc1ccccc1NC(=S)N/N=C/c1ccc(O)cc1O	?	-21	21	i	18%	19%
COc1ccc2c(c1)C(C)=CC(C)(C)N2S(=O)(=O)c1ccc(Br)cc1	4.1µM*	?	-3	3.3µM*	?	18µM*
COc1ccc(Cl)cc1NC(=O)CN(C)C(=O)Cc1ccc(-c2ccccc2)cc1	i	-10	-5	i	15%	-14%
COc1ccc2c(c1)OC[C@H]1[C@H]2N2C(=O)c3cc(C)ccc3NC(=O)[C@@]2(C)[C@H]1c1ccccc1	i	-25	-2	i	?	10µM*
CCOc1ccc(NC(=O)Cn2c(CCC(=O)O)ccc2-c2ccc(C)cc2)cc1	i	.	7	?	.	.
COc1cc(OC)cc(C(=O)NCC(=O)N2CC=C(c3ccccc3)CC2)c1	5.8µM*	-6	-19	7.3µM*	?	7.3µM*
CC(C)C[C@H](NC(=O)OC(C)(C)C)C(=O)N[C@@H](CO)[C@H](O)[C@@H]1C[C@@H]1C(=O)NC1CCCCC1	i	-21	-3	10µM*	?	9%
Oc1ccc(N2CCN(c3ccnc4cc(Cl)ccc34)CC2)cc1	16µM*	-24	-5	15µM*	?	?
COc1ccccc1C(=O)Nc1ccc(C(=O)/C=C/c2cccs2)cc1	i	13	0	23µM*	?	?
Clc1ccc2nnc(Cl)n2n1	i	-6	-25	i	-22%	-1%
Cc1ccc(C2c3c(-c4ccccc4O)n[nH]c3C(=O)N2Cc2ccncc2)cc1 (centres undefined)	8.2µM*	-23	-4	?	7.3µM*	18µM*
COc1ccc(OC)c(CNC(=O)c2cnc3c(C)cccn3c2=O)c1	i	.	6	i	.	.
O=C(CCN1CCN(c2ccc([N+](=O)[O-])cc2)CC1)c1ccc(Cl)cc1	i	-17	-9	i	?	?
CCn1c(O)c(C2=c3ccccc3=NC2=O)c2cc(Br)ccc21	i	-80*	-7	i	16µM*	?
CC1CCCCC1NC(=O)CN1C(=O)c2ccccc2S1(=O)=O (centres undefined)	i	-3	-2	?	1%	-5%
CCOc1ccc(N(CC(=O)Nc2ccccc2Cl)S(C)(=O)=O)cc1	?	24	-4	?	?	21µM*
COC(=O)c1nc2nc(C)cc(C(F)(F)F)n2n1	i	-9	-5	i	11%	-25%
COc1cc(/C=C/C(=O)c2c(O)cc(C)oc2=O)cc(OC)c1O	?	6	5	?	2%	-1%
N#Cc1ccc(CN2C(=O)c3ccccc3Sc3ccc(C(=O)OCc4ccco4)cc32)cc1	i	.	-6	?	.	.
CN1CCN(c2ccccc2NC(=O)c2ccc(-c3ccc(Cl)cc3Cl)o2)CC1	?	4	0	?	?	?
SMILES	KB-3-1 tox	DRD3 antagonist	DRD3 agonist	KB-V1 cytotox	MCF10A rereplic	SW480 rereplic
CC(C)Cn1nc(NC(=O)c2cccs2)c2cc3ccccc3nc21	i	-14	3	i	?	16µM*
c1cncc(N=c2scc(-c3cccc4ccccc34)n2CCCn2ccnc2)c1	i	10	0	12µM*	26%	2%
Cc1ccc(C)c(N2CCN(C(=O)c3cn(CC(C)C)c(=O)c4c3c3ccccc3n4C)CC2)c1	i	.	4	?	.	.
O=C(Nc1nccs1)c1cccc(N2C(=O)c3cccc4c([N+](=O)[O-])ccc(c34)C2=O)c1	?	-9	0	?	3.7µM*	7.3µM*
COc1ccc(OC)c(CNC(=O)Cn2ncc3c([nH]c4ccc(C)cc43)c2=O)c1	i	.	2	i	.	.
Cc1cccc(COCC(Cc2ccccc2)N2CCN(C(=O)c3cccc(C)c3)CCC2=O)c1 (centres undefined)	i	-14	1	i	?	?
Cc1cc(C(=O)Nc2c(C)nn(Cc3ccccc3Cl)c2C)no1	i	6	-8	21µM*	3%	-2%
Cc1cccc(OCCSc2nc3ccccc3n2CC(=O)N2CCOCC2)c1	.	.	0	.	.	.
CCOC(=O)[C@H]1[C@H]2COc3ccc(Br)cc3[C@@H]2N2C(=O)c3ccc(Cl)cc3NC(=O)[C@@]12C	?	-75*	-27	?	17%	-13%
CC(COc1ccccc1)NN (centres undefined)	.	.	67*	.	.	.
O=C(CSc1ccc2nc(-c3ccccc3)cn2n1)Nc1cccc(F)c1	i	.	7	i	.	.
CN(C)S(=O)(=O)c1cccc(N=c2scc(-c3ccc4c(c3)NC(=O)CO4)n2CC2CCCO2)c1 (centres undefined)	?	85	1	16µM*	9%	2%
O=S1(=O)CCC(NC(=S)SCCOc2ccccc2)C1 (centres undefined)	i	-4	0	i	-2%	-139%[1.84 µM]
O=[N+]([O-])c1cnc(Nc2ccccc2)nc1Nc1ccccc1	i	-83*	4	i	1%	7%
CCOc1ccc(NC(=O)c2oc(=O)c3ccccc3c2-c2ccc(C)cc2)cc1	i	.	15	i	.	.
CS(=O)(=O)N1CCC(C(=O)NCCN2CCN(Cc3ccccc3)CC2)CC1	i	-101*	-2	i	7%	-2%
COc1ccccc1C1NC(=O)c2n[nH]c(-c3cccs3)c21 (centres undefined)	i	.	1	i	.	.
Cc1oc(-c2ccccc2F)nc1CSCC(=O)NC1CCCC1	i	8	6	?	8%	2%
N#CC(C#N)=C1C=CC=CN1/C(=C\c1ccco1)C(=O)c1ccccc1	?	-106*	-12	?	2.6µM*	?
CCc1ccc(NC(=O)C(=O)NCC(c2ccc3c(c2)OCO3)N2CCOCC2)cc1 (centres undefined)	i	.	-2	i	.	.
CCN(CC)C(=O)[C@H]1C[C@H](CC(=O)NCc2cccc(C(F)(F)F)c2)C(=O)N2CCc3c([nH]c4cc(-c5ccco5)ccc34)[C@]12C	15µM*	8	-6	?	?	13%[9.22 µM]
